Screening data (PubChem)
HP1b binding inh – blocks HP1-beta chromodomain binding to methylated histone tails; P83916; AlphaScreen HP1-beta / biotin-H3K9me3 peptide binding; Potency, µM (top dose mostly 114 µM), actives largely listed as inhibitors; hit rate 0.56% among 390,000; note: nearly all actives have a fitted effect of over 70% in size
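HP1-beta protein (50 nM final) preincubated 30 min at room temperature with biotinylated H3(1-18)K9me3 peptide (50 nM) in PBS pH 7.4, 0.01% Tween-20, then compound added for 30 min. AlphaScreen streptavidin donor/nickel chelate acceptor beads (10 ug/mL final), 30 min dark, luminescence read.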
BAZ2B inh – blocks human BAZ2B; hit rate 4.4% among 360,000; AlphaScreen BAZ2B-H3K14Ac peptide displacement; Potency, µM (series often up to 114 µM), hits mostly inhibitors; note: nearly all actives have a fitted effect of over 60% in size
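BAZ2B (50 nM) with biotin-H3(5-23)K14Ac peptide (50 nM) in PBS pH 7.4, 0.01% Tween-20, preformed 30 min, then compound 30 min at room temperature; top concentration 110uM. AlphaScreen streptavidin donor/nickel chelate acceptor beads (10 ug/mL final), 20 min dark, signal read.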
L3MBTL1 block – blocks human L3MBTL1 | AlphaScreen L3MBTL1–H3K9me1 peptide binding | Potency, µM (series often up to 57.1 µM), actives largely listed as inhibitors | hit rate 0.66% among 230,000 | AID 485360; note: nearly all actives have a fitted effect of over 60% in size
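AlphaScreen proximity signal between nickel-chelate acceptor and streptavidin donor beads (final 10 ug/mL) reports binding of 50 nM L3MBTL1 to 75 nM biotin-H3 K9me1 peptide; complex incubated with compounds 30 min at room temperature; cefsulodin titration as control.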
VDR inhibitor – blocks the human vitamin D receptor; P11473; VDR-SRC2-3 peptide fluorescence polarization, 2 h; Potency, µM, actives largely listed as inhibitors; hit rate 0.93% among 400,000; AID 504847
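Signal is fluorescence polarization, reporting how far test compounds block the interaction of VDR with the SRC2-3 coregulator peptide after a 2 h room-temperature incubation.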
JMJD2A Tudor inh – inhibitors of human JMJD2A Tudor domain | O75164 | AlphaScreen JMJD2A-Tudor / H3K4me3 peptide binding | hit rate 4.4% among 390,000 | Potency, µM (titrated, usually from 114 µM), actives largely listed as inhibitors | AID 504339; note: nearly all actives have a fitted effect of over 50% in size
PLK1 PBD inh – PLK1 (human) polo-box domain binding inhibition; Plk1 PBD binding of FITC phosphopeptide, fluorescence polarization; hit rate 2.8% among 360,000; Potency, µM, usual class: inhibitors; P53350; note: series mostly up to about 57 µM; nearly all actives have a fitted effect of over 65% in size
A number is an active result; – = inactive; ? = inconclusive; · = not tested or not shown; [ ] = dose if it differs, or a comment. Most compounds without a hit are left out; they make up all but 6.9% or so of the library. Calls come from the whole dose curve; as a rule, active = well fitted curve in the direction sought with a large enough effect; inconclusive = small, poorly fitted or top-dose-only effect, or another doubt; inactive = no such curve, though single readings can be large; an effect the other way counts as inactive or inconclusive.

SMILES	HP1b binding inh	BAZ2B inh	L3MBTL1 block	VDR inhibitor	JMJD2A Tudor inh	PLK1 PBD inh
Cc1ccccc1/C=N/N1CCN(c2ccccc2)CC1	?	20µM	?	–	?	–
O=C(CCN(CCO)Cc1ccccc1)Nc1ccc(Br)cc1	–	–	–	–	–	–
O=C(NCCc1c[nH]c2ccccc12)c1ccccc1O	·	·	·	–	·	·
O=C(CN1C(=O)COc2ccccc21)NCCCN1CCOCC1	–	–	·	–	–	–
O=C(CCCC(=O)N/N=C\c1ccccn1)N/N=C\c1ccccn1	–	?	–	–	–	–
CCOC(=O)C1CCN(C/C=C/c2ccccc2[N+](=O)[O-])CC1	–	?	–	–	2.24µM	–
Cc1cc(Cl)ccc1NC(=O)Cn1nnc2sc(-c3ccccc3)cc2c1=O	–	–	·	–	–	·
COc1ccc(C(=O)[C@H]2[C@H]3C(=O)N(c4ccc(C)cc4)C(=O)[C@H]3C3C=CC=NN32)cc1 (stereo partly drawn)	–	40µM	·	–	–	–
Cc1ccc(S(=O)(=O)N2CCN(Cc3cccc(F)c3)CC2)cc1	?	·	·	–	3.2µM	–
NC(N)=NS(=O)(=O)c1ccc(NC(=S)NC(=O)c2ccc3c(c2)OCO3)cc1	–	–	·	–	–	23.8µM
COc1cc2sc3cc(NCc4ccc5c(c4)OCO5)ccc3c(=O)c2cc1OC	–	·	–	–	–	–
c1ccc(N2CCN(Cc3ccc4c(c3)OCO4)CC2)nc1	?	·	·	–	28µM	–
CC1=C(c2ccccc2)[N+](=O)C2(CCCC2)N1[O-]	–	–	–	–	–	–
N#Cc1ccc(N2CCN(S(=O)(=O)c3ccc4c(c3)CC(=O)N4)CC2)cc1	·	·	·	·	–	·
O=C(Nc1cccc(S(=O)(=O)NC2=NCCC2)c1)c1cc(-c2ccco2)nc2ccccc12	?	35.5µM	7.08µM	–	?	?
O=C(NCCNCc1ccc(F)cc1)c1ccco1	?	50µM	·	–	3.5µM	–
CCOc1ccc(C(=O)NCC(c2ccc3c(c2)OCO3)N2CCN(C)CC2)cc1 (stereo not drawn)	–	–	·	–	–	·
CC(=O)OC1CCC2(C)C(=CCC3C2CCC2(C)C3C[C@@H]3O[C@]32C(C)=O)C1 (stereo partly drawn)	·	·	·	–	·	·
Clc1ccc(C(c2nnnn2C2CCCC2)N2CCSCC2)cc1 (stereo not drawn)	–	–	–	–	–	–
Cc1ccc(S(=O)(=O)NC(C(=O)Oc2ccc3ccc(=O)oc3c2)c2ccccc2)cc1 (stereo not drawn)	–	–	–	?	–	?
CCN(CC)CCC(c1cc(OC)c(OC)c(OC)c1)c1c(OC)cc(OC)c2c1OC(=O)CC2c1ccc(N(C)C)cc1 (stereo not drawn)	–	·	·	–	31.6µM	·
Cc1cccc(/C=C2\CS/C(=C\c3cccc(C)c3)C2=O)c1	?	50µM	·	–	?	–
FC(F)(F)c1ccc(-c2nc(=S)[nH][nH]2)cc1	–	–	·	?	22µM	–
N#Cc1c(-c2ccncc2)c2c([nH]c1=S)CCCC2	–	?	–	–	2.2µM	27µM
O=C(OCc1ccccn1)C1CCN(C(=O)c2ccc(Cl)cc2)CC1	–	–	–	–	–	–
SMILES	HP1b binding inh	BAZ2B inh	L3MBTL1 block	VDR inhibitor	JMJD2A Tudor inh	PLK1 PBD inh
Cc1ccc(C)c(NC(=O)CC2NCCNC2=O)c1 (stereo not drawn)	–	–	·	–	–	·
CC(=O)Nc1ccc(S(=O)(=O)N2CCC(N3CCCCCC3)CC2)cc1	?	–	–	–	20µM	–
Cc1ccccc1OCCCn1c(-c2ccc(Cl)cc2)nc2ccccc2c1=O	–	–	·	–	–	·
NC(=O)C1CCN(c2c([N+](=O)[O-])cc(C(F)(F)F)cc2[N+](=O)[O-])CC1	–	–	–	–	–	–
COc1ccccc1NC(=O)/C=C\c1ccco1	–	?	·	?	–	?
O=C(NC1CCCCC1)C(c1ccccc1)N(C(=O)c1csnn1)C1CCCC1 (stereo not drawn)	–	–	·	–	–	–
COc1ccc(N2CCCC2)c(NC(=O)c2ccc([N+](=O)[O-])o2)c1	35.5µM	14.1µM	·	79.4µM	28.2µM	23.8µM
CN(C)c1ccc(C2SCCN2C(=O)c2ccc([N+](=O)[O-])cc2)cc1 (stereo not drawn)	?	45µM	–	–	?	–
